Most compounds without a hit are left out; they make up all but 10% or so of the library.
JMJD2A Tudor: inhibitors of human JMJD2A Tudor domain; O75164; AlphaScreen JMJD2A-Tudor / H3K4me3 peptide binding; Potency, µM (titrated, usually from 114 µM), without a hit: at the highest dose activity change, negative = inhibition, hits mostly inhibitors; 390,000 tested, 4.4% active; note: % is set by controls: 0 for no effect and ±100 for the full control effect; nearly all actives have a fitted effect of over 50% in size
BAZ2B block: inhibitors of human BAZ2B bromodomain. Q9UIF8. AlphaScreen BAZ2B-H3K14Ac peptide displacement. Potency, µM (highest dose often 114 µM), inactives show at the highest dose activity change, negative = inhibition, actives largely listed as inhibitors. 360,000 tested, 4.4% active; note: % is set by controls: 0 for no effect and ±100 for the full control effect; nearly all actives have a fitted effect of over 60% in size
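Multi-concentration screen (max 110 uM) measuring displacement of acetylated histone H3 peptide from BAZ2B by AlphaScreen, using 50 nM protein, 50 nM peptide and 10 ug/mL streptavidin donor plus Ni-chelate acceptor beads.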
HP1b chromo inh: blocks HP1-beta chromodomain binding to methylated histone tails; AlphaScreen HP1-beta / biotin-H3K9me3 peptide binding; Potency, µM (titrated, usually from 114 µM), for the others: at the highest dose activity change, negative = inhibition, most hits filed as inhibitors; 390,000 tested, 0.56% active; AID 540317; note: nearly all actives have a fitted effect of over 70% in size
Target sequence (P83916 whole entry, looked up): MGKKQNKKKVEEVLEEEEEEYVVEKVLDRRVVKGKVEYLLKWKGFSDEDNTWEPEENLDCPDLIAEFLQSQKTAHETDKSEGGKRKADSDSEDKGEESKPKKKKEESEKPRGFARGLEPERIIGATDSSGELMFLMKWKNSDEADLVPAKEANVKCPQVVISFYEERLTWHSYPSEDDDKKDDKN
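Compound inhibition of the preformed complex between 50 nM HP1-beta and 50 nM biotinylated H3K9me3 peptide was read by AlphaScreen. Buffer was PBS pH 7.4 with 0.01% Tween-20. Incubations ran 30 min at room temperature, with 10 ug/mL donor/acceptor beads.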
G9a inh: inhibitors of human histone lysine methyltransferase G9a | 350,000 tested, 8.8% active | Potency, µM (highest dose often 102 µM), inactives show top-dose activity, negative = inhibition, most hits filed as inhibitors | Q96KQ7 | G9a H3K9 monomethylation, AlphaScreen, 2 h; note: % is set by controls: 0 for no effect and ±100 for the full control effect; nearly all actives have a fitted effect of over 75% in size
Target sequence (Q96KQ7 913-1193 limits assumed): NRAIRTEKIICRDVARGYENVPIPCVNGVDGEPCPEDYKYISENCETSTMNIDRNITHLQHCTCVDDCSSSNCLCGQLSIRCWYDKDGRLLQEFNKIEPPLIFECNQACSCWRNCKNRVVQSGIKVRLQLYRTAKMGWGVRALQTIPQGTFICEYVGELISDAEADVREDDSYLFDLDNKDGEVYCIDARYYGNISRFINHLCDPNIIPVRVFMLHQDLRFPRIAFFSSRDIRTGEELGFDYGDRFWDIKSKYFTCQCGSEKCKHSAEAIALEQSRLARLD
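Using a bead-based AlphaScreen, monomethylated H3K9 product from 2 h room-temperature reactions (G9a 20 nM, peptide 500 nM, SAM 20 uM) was detected with 0.5 ug/mL rabbit anti-H3K9me1 antibody.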
GLS inh: inhibitors of human glutaminase (GLS). O94925. GLS enzymatic activity, qHTS titration. Potency, µM (doses to about 45.5 µM), without a hit: at the highest dose activity change, negative = inhibition, hits mostly inhibitors. 410,000 tested, 0.21% active; note: % is set by controls: 0 for no effect and ±100 for the full control effect
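Read-out is an Amplex red fluorescence increase coupled through glutamate oxidase and HRP, measured before and after 30 min room-temperature incubation. hKGA is in 45 mM KH2PO4 (pH 8.2) with 0.02% Tween-20; glutamine added as 1mM solution.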
Starred values were filed as active, the others as inactive; ? = inconclusive; · = no result shown; ! = repeats disagree; [ ] = another dose, or the depositor's remark. Calls come from the whole dose curve; as a rule, active = well fitted curve in the direction sought with a large enough effect; inconclusive = small, poorly fitted or top-dose-only effect, or another doubt; inactive = no such curve, though single readings can be large; an effect the other way counts as inactive or inconclusive. Potency is the fitted concentration of half-maximal effect.

SMILES	JMJD2A Tudor	BAZ2B block	HP1b chromo inh	G9a inh	GLS inh
Cc1nn(-c2ccccc2)cc1/C=N/NC(N)=S	13%[57.1 µM]	-17%	47%	2%[59 µM]	-17%
CC(=O)c1ccc(S(=O)(=O)NCC(=O)N2CCN(C/C=C/c3ccccc3)CC2)cc1	-27%	-4%	5%	7.9µM*	13%
C=CCNC(=O)c1scc2c1CCCC2	-17%	-1%	28%	?	0%
Cc1[nH]c2c(C)cccc2c1CCNS(=O)(=O)c1cccc([N+](=O)[O-])c1	?	50µM*	?	?	27%
CCOc1cc(/C=C2\C(=O)N(c3ccc(C(N)=O)cc3)N=C2C)ccc1OC(=O)c1cccs1	-28%	50µM*	-21%	45µM*	?
O=C(CSc1nc(-c2ccccc2)[nH]c1-c1ccccc1)Nc1ccc2c(c1)OCO2	?	56µM*	?	22µM*	-11%
O=C(O)CC1Sc2nc3ccccc3n2C1=O (stereo not given)	-23%	1%	29%	45µM*	10%
Cc1nnc(SCCC(C)C)[nH]c1=O	-20%	-1%	83%	4%	-10%
COc1ccc(Cc2n[nH]c(=S)n2-c2cc(C)ccc2C)cc1OC	·	·	·	·	2%
FC(F)C(F)(F)Oc1cccc(-c2n[nH]c(=S)n2Cc2ccccc2)c1	-35%	-4%	-14%	3%[0.501 µM]	-24%
COc1ccc(Cn2nnnc2C(c2cccnc2)N2CCN(c3ccc(O)cc3)CC2)cc1 (stereo not given)	?	-1%	?	?	47%
O=C(CN1C(=O)/C(=C\c2cccc(Br)c2)Oc2ccccc21)NCCCN1CCOCC1	45µM*	-6%	58%	17%[59 µM]	20%
COc1ccc(/C=c2\sc3nc(-c4ccccc4OC)nn3c2=O)c(OC)c1	89µM*	-18%	3%	-6%[12.7 µM]	?
CCCN(C(=O)Cc1nc(N)n[nH]1)C1(C(=O)Nc2ccccc2C)CCCCC1	?	45µM*	20%	5%[12.7 µM]	4%
CCNC(=O)CSc1nnc(CN2CCCCCC2=O)n1-c1ccccn1	-1%[57.1 µM]	·	2%	14%	-6%
N#CCC(N)=C(C#N)C#N	-14%	4%	18%	?	35%
O=C(c1ccc([N+](=O)[O-])cc1)N1CCOCC1	-6%	·	2%	·	4%
Cc1cccc(Nc2nc(N)c([N+](=O)[O-])c(N3CCN(C)CC3)n2)c1	-30%	-5%	-1%	?	-12%
CCC(=O)N1CCc2cc(Br)cc(S(=O)(=O)CCC(=O)Nc3cccc(C)c3C)c21	-15%	9%	24%	-2%[59 µM]	0%
O=C(O)c1ccc2nc(C(F)(F)F)[nH]c2c1	-5%	-7%	46%	-4%[59 µM]	·
COc1cc(C2CC(=O)C3=C(C2)Nc2ncnn2C3c2cccs2)cc(OC)c1OC (stereo not given)	-1%	-10%	38%	1%	11%
CSc1nc2nc3c(cn2n1)C(=O)CC(c1ccccc1)C3 (stereo not given)	-9%	5%	19%	20%[12.7 µM]	-2%
CCC(C)NC(=O)c1ccc2c(c1)N(Cc1ccccc1F)C(=O)c1ccccc1S2=O (stereo not given)	-11%	-15%	34%	-3%[59 µM]	1%
COc1cc(C(=O)NCC(=O)NC(C)c2ccc(-n3ccnc3)cc2)cc(OC)c1OC (stereo not given)	-8%	7%	2%	-40%	1%
COc1ccc(C2C(C(=O)c3sc(C)nc3C)=C(O)C(=O)N2CCN(C)C)cc1OC (stereo not given)	-9%	4%	53%	-27%[12.7 µM]	-7%
SMILES	JMJD2A Tudor	BAZ2B block	HP1b chromo inh	G9a inh	GLS inh
O=C(NC(=S)Nc1ccccc1Br)c1ccc2c(c1)OCO2	-8%	-18%	12%	0%	1%
CC(C)C[C@@H](CN)NC(=O)c1nc[nH]c1C(=O)N[C@@H](Cc1ccccc1)C(=O)CNC[C@H](C)NC(=O)c1nc[nH]c1C(=O)N[C@@H](CC(C)C)C(=O)O	56µM*	·	49%	·	7%
COc1ccc(C2C=C(c3cccc(OC)c3)Nc3c(C(=O)Nc4ccccc4)cnn32)cc1 (stereo not given)	6%	10%	59%	9%[59 µM]	-8%
S=C(Cc1cccnc1)N1CCOCC1	79µM*	2%	?	2.2µM*	-2%
COc1cc(OC)c2c(c1C(CCN1CCOCC1)c1ccc(N(C)C)cc1)OC(=O)CC2c1ccc(N(C)C)cc1 (stereo not given)	6.3µM*	10µM*	14µM*	-168%[59 µM]	32%
Cc1nc2ccccc2c2oc(C(=O)N3CCc4ccccc4C3)cc12	-29%	-38%	8%	?	4%
CCn1c(SC)nnc1-c1nn(-c2ccccc2)ccc1=O	4µM*	?	?	5µM*	-14%
Oc1ccc(-c2n[nH]c(=S)n2Cc2ccccc2)cc1	32µM*	1%	-8%	1.1µM*	-1%
CC(O)c1cccc(N=Cc2ccc3ccccc3c2O)c1 (stereo not given)	?	?	0%	1.8µM*	45%
O=C(Cc1ccc(Br)cc1)Nc1ccc(S(=O)(=O)NCC2CCCO2)cc1 (stereo not given)	22µM*	-17%	-11%	7%[12.7 µM]	0%
CN1C(=O)/C(=C/c2ccc(-c3ccccc3[N+](=O)[O-])o2)SC1=Nc1ccc(Cl)c(C(=O)O)c1	?	45µM*	-39%	3.2µM*	?
COc1ccc(/C(O)=C2/C(=O)C(=O)N(CCN3CCOCC3)C2c2cccnc2)cc1OC (stereo not given)	?	-34%	9%	?	0%
COC(=O)Cn1c2ccccc2c2nc(=O)cc(C)n21	-15%	9%	41%	-3%	-6%
O=C(Cn1nnc(-c2ccccc2)n1)N/N=C/c1cccc([N+](=O)[O-])c1O	?	45µM*	29%	4%	0%
O=C(O)c1ccc(N/N=C/C2=C(N3CCOCC3)C(=C\c3ccccc3)/CC2)cc1	?	50µM*	?	·	-25%
O=c1c(OC2OC(CO)C(O)C(O)C2OC2OC(CO)C(O)C(O)C2OC2OC(CO)C(O)C(O)C2O)c(-c2ccc(O)c(O)c2)oc2cc(O)cc(O)c12 (stereo not given)	32µM*	?	-9%	?	41%
CCCC(=O)Nc1nc(-c2ccc(OC)cc2)cs1	-11%	-5%	11%	11%[12.7 µM]	2%
CCOc1cc(/C=N/NC(=O)c2ccc(=O)n(C)c2)ccc1O	0%	-8%	6%	·	7.9µM*
O=C(N/N=C/c1ccc(C(F)(F)F)cc1)c1ccncc1	-5%	-1%	30%	4%	-3%
Cc1nc2sc(C(c3ccco3)N3CCC(C)CC3)c(O)n2n1 (stereo not given)	-11%	-2%	35%	?	-1%
O=C1NC[C@H](CCCCN2C[C@H](Cc3ccc(O)cc3)N(CCc3ccc(O)cc3)C(=O)C2=O)N(CCc2ccccc2)C1=O	·	·	·	·	3%
COc1ccc(NC(=O)CCCn2cnc3ccccc3c2=O)cc1	-21%	-32%	-13%	28µM*	-4%
CC(=O)Nc1ccc(S(=O)(=O)Nc2cc(C)cn(Cc3ccccc3)c2=O)cc1	25µM*	-3%	27%	14%[59 µM]	-5%
Cc1ccc(C(=O)CSc2nnc(-c3cccs3)n2C)o1	-1%	9%	38%	50µM*	2%

Assay outcomes deposited in PubChem BioAssay by National Center for Advancing Translational Sciences (NCATS).
